Only a selection was taken, and the strongest signals are over-represented in it overall.
How the values were obtained:
Assay in all cases: glycan array binding signal (z-score within array); higher = stronger binding
[1] = biological target: GlcNAc(a1-3)Gal(b1-4)GlcNAc; conditions: glycan notation: IUPAC condensed, linker removed
Outline: (§1)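 The Consortium for Functional Glycomics database supplied 3228 glycan arrays, of which those lacking an available protein sequence were dropped. The binding signal, a within-array Z-score, was averaged across arrays of the same protein sequence and across linkers. Negative scores can be read as non-binding.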

[2] = biological target: GlcNAc(a1-4)Gal(b1-4)GlcNAc(b1-3)Gal(b1-4)[Fuc(a1-3)]GlcNAc(b1-3)Gal(b1-4)[Fuc(a1-3)]GlcNAc; conditions: glycan notation: IUPAC condensed, linker removed
Outline: as §1

[3] = biological target: GlcNAc(b1-2)Man(a1-3)[GlcNAc(b1-4)][GlcNAc(b1-2)Man(a1-6)]Man(b1-4)GlcNAc(b1-4)[Fuc(a1-6)]GlcNAc; conditions: glycan notation: IUPAC condensed, linker removed
Outline: as §1

[4] = biological target: GlcNAc(b1-2)[GlcNAc(b1-4)]Man(a1-3)[GlcNAc(b1-4)][GlcNAc(b1-2)Man(a1-6)]Man(b1-4)GlcNAc(b1-4)GlcNAc; conditions: glycan notation: IUPAC condensed, linker removed
Outline: as §1

[5] = biological target: Man(a1-2)Man(a1-2)Man(a1-6)[Man(a1-3)]Man; conditions: glycan notation: IUPAC condensed, linker removed
Outline: as §1

[6] = biological target: Man(a1-3)[Man(a1-6)]Man; conditions: glycan notation: IUPAC condensed, linker removed
Outline: as §1

[7] = biological target: Man(a1-3)[Man(a1-6)]Man(a1-6)[Man(a1-3)]Man(b1-4)GlcNAc(b1-4)GlcNAc; conditions: glycan notation: IUPAC condensed, linker removed
Outline: as §1

[8] = biological target: Neu5Ac(a2-3)Gal; conditions: glycan notation: IUPAC condensed, linker removed
Outline: as §1

[9] = biological target: Neu5Ac(a2-3)Gal(b1-3)GalNAc; conditions: glycan notation: IUPAC condensed, linker removed
Outline: as §1

[10] = biological target: Neu5Ac(a2-3)Gal(b1-3)GalNAc(b1-4)[Neu5Ac(a2-3)]Gal(b1-4)Glc; conditions: glycan notation: IUPAC condensed, linker removed
Outline: as §1

[11] = biological target: Neu5Ac(a2-3)Gal(b1-3)GlcNAc(b1-3)GalNAc; conditions: glycan notation: IUPAC condensed, linker removed
Outline: as §1

[12] = biological target: Neu5Ac(a2-3)Gal(b1-3)GlcNAc(b1-6)GalNAc; conditions: glycan notation: IUPAC condensed, linker removed
Outline: as §1

[13] = biological target: Neu5Ac(a2-3)Gal(b1-4)Glc; conditions: glycan notation: IUPAC condensed, linker removed
Outline: as §1

[14] = biological target: Neu5Ac(a2-3)Gal(b1-4)GlcNAc(b1-6)[Gal(b1-3)]GalNAc; conditions: glycan notation: IUPAC condensed, linker removed
Outline: as §1

[15] = biological target: Neu5Ac(a2-3)Gal(b1-4)GlcNAc(b1-6)[Neu5Ac(a2-3)Gal(b1-3)]GalNAc; conditions: glycan notation: IUPAC condensed, linker removed
Outline: as §1

[16] = biological target: Neu5Ac(a2-3)Gal(b1-4)[Fuc(a1-3)]GlcNAc(b1-3)GalNAc; conditions: glycan notation: IUPAC condensed, linker removed
Outline: as §1

[17] = biological target: Neu5Ac(a2-6)GalNAc(b1-4)GlcNAc; conditions: glycan notation: IUPAC condensed, linker removed
Outline: as §1

[18] = biological target: Neu5Ac(a2-8)Neu5Ac(a2-3)Gal(b1-4)GlcNAc; conditions: glycan notation: IUPAC condensed, linker removed
Outline: as §1

[19] = biological target: Neu5Ac(b2-6)Gal(b1-4)GlcNAc; conditions: glycan notation: IUPAC condensed, linker removed
Outline: as §1

[20] = biological target: Neu5Ac(b2-6)GalNAc; conditions: glycan notation: IUPAC condensed, linker removed
Outline: as §1

[21] = biological target: Fuc(a1-2)Gal(b1-4)Glc6S; conditions: glycan notation: IUPAC condensed, linker removed; mutation: R343I
Outline: as §1

[22] = biological target: Fuc(a1-2)[Gal(a1-3)]Gal; conditions: glycan notation: IUPAC condensed, linker removed; mutation: R343I
Outline: as §1

[23] = biological target: Fuc(a1-2)[Gal(a1-3)]Gal(b1-3)GlcNAc; conditions: glycan notation: IUPAC condensed, linker removed; mutation: R343I
Outline: as §1

[24] = biological target: Fuc(a1-2)[GalNAc(a1-4)]Gal(b1-4)GlcNAc; conditions: glycan notation: IUPAC condensed, linker removed; mutation: R343I
Outline: as §1

[25] = biological target: Fuc(a1-3)GlcNAc; conditions: glycan notation: IUPAC condensed, linker removed; mutation: R343I
Outline: as §1

[26] = biological target: Fuc(a1-3)[Gal(b1-4)]GlcNAc(b1-2)Man(a1-3)[Fuc(a1-3)[Gal(b1-4)]GlcNAc(b1-2)Man(a1-6)]Man(b1-4)GlcNAc(b1-4)GlcNAc; conditions: glycan notation: IUPAC condensed, linker removed; mutation: R343I
Outline: as §1

[27] = biological target: Fuc(a1-3)[Gal(b1-4)]GlcNAc(b1-2)Man(a1-6)[Gal(b1-4)GlcNAc(b1-2)Man(a1-3)]Man(b1-4)GlcNAc(b1-4)GlcNAc; conditions: glycan notation: IUPAC condensed, linker removed; mutation: R343I
Outline: as §1

[28] = biological target: Gal(a1-2)Gal; conditions: glycan notation: IUPAC condensed, linker removed; mutation: R343I
Outline: as §1

[29] = biological target: Gal(a1-3)GalNAc; conditions: glycan notation: IUPAC condensed, linker removed; mutation: R343I
Outline: as §1

[30] = biological target: Gal(a1-4)GlcNAc; conditions: glycan notation: IUPAC condensed, linker removed; mutation: R343I
Outline: as §1

[31] = biological target: Gal(b1-3)[GlcNAc(b1-6)]GalNAc; conditions: glycan notation: IUPAC condensed, linker removed; mutation: R343I
Outline: as §1

[32] = biological target: Gal(b1-3)[Neu5Ac(b2-6)]GalNAc; conditions: glycan notation: IUPAC condensed, linker removed; mutation: R343I
Outline: as §1

[33] = biological target: Gal(b1-4)GalNAc(a1-3)[Fuc(a1-2)]Gal(b1-4)GlcNAc; conditions: glycan notation: IUPAC condensed, linker removed; mutation: R343I
Outline: as §1

[34] = biological target: Gal(b1-4)GlcNAc(b1-6)GalNAc; conditions: glycan notation: IUPAC condensed, linker removed; mutation: R343I
Outline: as §1

[35] = biological target: GlcNAc(b1-2)Man(a1-3)[GlcNAc(b1-2)Man(a1-6)]Man(b1-4)GlcNAc(b1-4)GlcNAc; conditions: glycan notation: IUPAC condensed, linker removed; mutation: R343I
Outline: as §1

[36] = biological target: GlcNAc(b1-3)Man; conditions: glycan notation: IUPAC condensed, linker removed; mutation: R343I
Outline: as §1

[37] = biological target: GlcNAc(b1-4)[GlcNAc(b1-6)]GalNAc; conditions: glycan notation: IUPAC condensed, linker removed; mutation: R343I
Outline: as §1

[38] = biological target: Man(a1-2)Man(a1-2)Man(a1-3)Man; conditions: glycan notation: IUPAC condensed, linker removed; mutation: R343I
Outline: as §1

[39] = biological target: Man(a1-2)Man(a1-3)[Man(a1-2)Man(a1-6)]Man(a1-6)[Man(a1-2)Man(a1-2)Man(a1-3)]Man; conditions: glycan notation: IUPAC condensed, linker removed; mutation: R343I
Outline: as §1

[40] = biological target: Man(a1-2)Man(a1-3)[Man(a1-6)]Man(a1-6)[Man(a1-2)Man(a1-3)]Man(b1-4)GlcNAc(b1-4)GlcNAc; conditions: glycan notation: IUPAC condensed, linker removed; mutation: R343I
Outline: as §1

[41] = biological target: Man(a1-2)Man(a1-6)[Man(a1-3)]Man(a1-6)[Man(a1-2)Man(a1-2)Man(a1-3)]Man; conditions: glycan notation: IUPAC condensed, linker removed; mutation: R343I
Outline: as §1

[42] = biological target: Man(a1-6)Man; conditions: glycan notation: IUPAC condensed, linker removed; mutation: R343I
Outline: as §1

[43] = biological target: Neu5Ac(a2-3)Gal(b1-3)GlcNAc(b1-3)Gal(b1-3)GlcNAc; conditions: glycan notation: IUPAC condensed, linker removed; mutation: R343I
Outline: as §1

[44] = biological target: Neu5Ac(a2-3)Gal(b1-3)GlcNAc6S; conditions: glycan notation: IUPAC condensed, linker removed; mutation: R343I
Outline: as §1

[45] = biological target: Neu5Ac(a2-3)Gal(b1-4)GlcNAc(b1-3)Gal(b1-4)GlcNAc; conditions: glycan notation: IUPAC condensed, linker removed; mutation: R343I
Outline: as §1

[46] = biological target: Neu5Ac(a2-6)GalNAc; conditions: glycan notation: IUPAC condensed, linker removed; mutation: R343I
Outline: as §1

[47] = biological target: Neu5Ac(a2-8)Neu5Ac(a2-3)Gal(b1-4)Glc; conditions: glycan notation: IUPAC condensed, linker removed; mutation: R343I
Outline: as §1

B1: Thrombomodulin (Mus musculus) (protein)
chain: ALAKLQPTGSQCVEHECFALFQGPATFLDASQACQRLQGHLMTVRSSVAADVISLLLSQSSMDLGPWIGLQLPQGCDDPVHLGPLRGFQWVTGDNHTSYSRWARPNDQTAPLCGPLCVTVSTATEAAPGEPAWEEKPCETETQGFLCEFYFTASC
glycan array binding signal (z-score) [1]: -0.129 | glycan array binding signal (z-score) [2]: 0.047 | glycan array binding signal (z-score) [3]: -0.052 | glycan array binding signal (z-score) [4]: 1.03 | glycan array binding signal (z-score) [5]: -0.278 | glycan array binding signal (z-score) [6]: 0.154 | glycan array binding signal (z-score) [7]: -0.262 | glycan array binding signal (z-score) [8]: -0.273 | glycan array binding signal (z-score) [9]: 1.07 | glycan array binding signal (z-score) [10]: -0.4 | glycan array binding signal (z-score) [11]: -0.354 | glycan array binding signal (z-score) [12]: 0.614 | glycan array binding signal (z-score) [13]: 2.91 | glycan array binding signal (z-score) [14]: -0.321 | glycan array binding signal (z-score) [15]: -0.43 | glycan array binding signal (z-score) [16]: 0.695 | glycan array binding signal (z-score) [17]: -0.193 | glycan array binding signal (z-score) [18]: -0.54 | glycan array binding signal (z-score) [19]: -0.139 | glycan array binding signal (z-score) [20]: -0.216

B2: Surfactant Protein D (Human); Neck + Carbohydrate Recognition Domain (NCRD) (Homo sapiens) (protein)
chain: MLLFLLSALVLLTQPLGYLEAEMKTYSHRTMPSACTLVMCSSVESGLPGRDRDGREGPRGEKGDPGLPGAAGQAGMPGQAGPVGPKGDNGSVGEPGPKGDTGPSGPPGPPGVPGPAGREGALGKQGNIGPQGKPGPKGEAGPKGEVGAPGMQGSAGARGLAGPKGERGVPGERGVPGNTGAAGSAGAMGPQGSPGARGPPGLKGDKGIPGDKGAKGESGLPDVASLRQQVEALQGQVQHLQAAFSQYKKVELFPNGQSVGEKIFKTAQFVKPFTEAQLLCTQAGGQLASPRSAAENAALQQLVVAKNEAAFLSMTDSKTEGKFTYPTGESLVYSNWAPGEPNDDGGSEDCVEIFTNGKWNDIACGEKRLVVCEF
glycan array binding signal (z-score) [21]: -0.274 | glycan array binding signal (z-score) [22]: -0.265 | glycan array binding signal (z-score) [23]: -0.272 | glycan array binding signal (z-score) [24]: -0.266 | glycan array binding signal (z-score) [25]: 5.51 | glycan array binding signal (z-score) [26]: -0.264 | glycan array binding signal (z-score) [27]: -0.272 | glycan array binding signal (z-score) [28]: -0.275 | glycan array binding signal (z-score) [29]: -0.268 | glycan array binding signal (z-score) [30]: -0.27 | glycan array binding signal (z-score) [31]: -0.274 | glycan array binding signal (z-score) [32]: -0.276 | glycan array binding signal (z-score) [33]: -0.263 | glycan array binding signal (z-score) [34]: -0.275 | glycan array binding signal (z-score) [35]: 5.45 | glycan array binding signal (z-score) [36]: -0.076 | glycan array binding signal (z-score) [37]: -0.05 | glycan array binding signal (z-score) [38]: 4.64 | glycan array binding signal (z-score) [39]: 4.37 | glycan array binding signal (z-score) [40]: 4.08 | glycan array binding signal (z-score) [41]: 4.33 | glycan array binding signal (z-score) ([6]; mutation: R343I): 0.263 | glycan array binding signal (z-score) [42]: -0.261 | glycan array binding signal (z-score) [43]: -0.268 | glycan array binding signal (z-score) [44]: -0.275 | glycan array binding signal (z-score) [45]: -0.278 | glycan array binding signal (z-score) ([15]; mutation: R343I): -0.275 | glycan array binding signal (z-score) [46]: -0.269 | glycan array binding signal (z-score) [47]: -0.267

Source: the supplement of paper PMC8728848
